Data published in PubChem BioAssay.
The source made the active and inactive calls.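 The calls were made as follows: active = growth inhibition above 50% at the single 2 µM test dose, taken to imply half-maximal potency below 2 µM; inactive = the rest.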

Test: antimalarial activity against Dd2 strain (AID 2302);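 also: 0% = DMSO untreated growth and 100% = chloroquine plus artemisinin killed control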
Details: P. falciparum Dd2 in RBCs, LDH growth readout, 72 h; at 2 µM; stronger effect = higher value
With `O=C(Nc1ccc(Cl)cc1)Nc1cccc(-c2cccc(-c3nc4ccc(F)cc4[nH]3)c2)c1` the growth inhibition was 84% (active). In the case of `c1cncc(CCNCc2cccc(-c3csc(-c4nc5ccccc5[nH]4)c3)c2)c1`, the growth inhibition was 98% (active). In the case of `COC(=O)c1cccc(NC(=O)NC2CCN(c3ccnc(NCc4ccc(F)cc4)n3)CC2)c1`, the growth inhibition was 39% (inactive). For `Cc1cc(=O)c(-c2ccc(Oc3cccc(OC(F)(F)F)c3)cc2)c(C)[nH]1`, the growth inhibition was 96% (active). With `COc1ccc(-c2csc(NC(=O)CCC(=O)O)n2)cc1OC` the growth inhibition was -2% (inactive). In the case of `COc1nc2c(CCN3CC[C@H](NCc4cc(C#N)c5c(c4)CCO5)[C@H](O)C3)ccnc2cc1F`, the growth inhibition was 71% (active). In the case of `O=C(/C=C/c1ccc(Cl)c(Cl)c1)NCCCCCN1CCC(CCNC(=O)/C=C/c2ccccc2F)CC1`, the growth inhibition was 1% (inactive). With `COc1ccc(NC(=O)Nc2ccc(-c3ccncc3)c(C(F)(F)F)c2)cc1N1CCN(C)CC1` the growth inhibition was 62% (active). In the case of `CCOC(=O)c1cccc(N/C(N)=N/c2nc(C)cc(NCCc3ccccc3)n2)c1`, the growth inhibition was 72% (active). For `CC(C)OC(=O)c1ccc(NC(=O)N[C@@H](Cc2ccc(O)cc2)C(=O)NC2C[C@H]3CC[C@@H](C2)N3Cc2ccccc2)cc1` (stereo partly drawn), the growth inhibition was 19% (inactive). For `O=C(Nc1ccc(F)cc1)c1ccc(C(=O)NC2CCN(CC3CCCCC3)CC2)cc1`, the growth inhibition was 0% (inactive). In the case of `CC(C)C[C@H](NC(=O)c1cc2ccccc2s1)C(=O)N[C@H]1CCN(Cc2ccc(OC[C@@H]3CCCN3C)c(Cl)c2)C1`, the growth inhibition was 81% (active). In the case of `CC(C)Cn1c2ccccc2c2nc3nc(N)nc(N)c3nc21`, the growth inhibition was -1% (inactive).
